Compounds with a hit are over-represented: about 18% of the library has one in this group of screens.
HepG2 tox: qHTS for Inhibitors of TGF-b: Cytotox Counterscreen. 410,000 compounds, 0.76% hits. HepG2 CAGA-GFP viability, ATP luminescence, 18 h. Potency, µM (highest dose often 46.1 µM), actives largely listed as cytotoxic
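CellTiter-Glo luminescence gave cytotoxicity after 18 hours at 37 degrees C. The cells were HepG2 CAGA-GFP in 1% FBS DMEM, stimulated with 500 pg/mL TGF-beta after compound addition. %Activity was normalised to no-cell wells (complete cell-killing) and DMSO (no toxicity), and curves were fitted and classified.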
DT40 TDP1 no CPT: qHTS for Inhibitors of human tyrosyl-DNA phosphodiesterase 1 (TDP1): qHTS in cells in absence of CPT; Potency, µM (series often up to 46.2 µM), actives largely listed as inhibitors; 420,000 compounds, 15% hits; DT40 Tdp1-/- hTDP1 cells, no CPT, ATP luminescence, 48 h; note: nearly all actives have a fitted effect of over 55% in size
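Readout: luminescence from CellTiter-Glo after 30 min in the dark at RT. Cells: DT40 Tdp1-/- with stable hTDP1, 400/well. Exposure: compounds alone, ≥48 hr, 37 °C.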
IL-1B inflam inh: qHTS for Inhibitors of Inflammasome Signaling: IL-1-beta AlphaLISA Primary Screen. THP-1 LPS/ATP IL-1B secretion, AlphaLISA, 16 h; hits give low values. activity change, % at 57.5 µM. 360,000 compounds, 4.7% hits. AID 743279, 2014; in the data active = activity change below about -50%; inconclusive = mostly about -30% to -49%
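Secreted IL-1B measured by AlphaLISA bead assay after 16 h compound exposure of THP-1 cells; compounds (final up to 57.5 uM) added 1 h before LPS (250 ng/mL) and ATP (1.25 mM) stimulation; lower signal means less secretion.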
TDP1 inh: qHTS Assay for Inhibitors of Tyrosyl-DNA Phosphodiesterase (TDP1). Potency, µM (highest dose often 130 µM), hits mostly inhibitors. AID 485290, 2010. 350,000 compounds, 0.28% hits. recombinant TDP1, AlphaScreen DNA substrate cleavage. Tyrosyl-DNA phosphodiesterase 1 (Homo sapiens), Q9NUW8; note: nearly all actives have a fitted effect of over 40% in size
Target sequence (Q9NUW8 whole entry, looked up): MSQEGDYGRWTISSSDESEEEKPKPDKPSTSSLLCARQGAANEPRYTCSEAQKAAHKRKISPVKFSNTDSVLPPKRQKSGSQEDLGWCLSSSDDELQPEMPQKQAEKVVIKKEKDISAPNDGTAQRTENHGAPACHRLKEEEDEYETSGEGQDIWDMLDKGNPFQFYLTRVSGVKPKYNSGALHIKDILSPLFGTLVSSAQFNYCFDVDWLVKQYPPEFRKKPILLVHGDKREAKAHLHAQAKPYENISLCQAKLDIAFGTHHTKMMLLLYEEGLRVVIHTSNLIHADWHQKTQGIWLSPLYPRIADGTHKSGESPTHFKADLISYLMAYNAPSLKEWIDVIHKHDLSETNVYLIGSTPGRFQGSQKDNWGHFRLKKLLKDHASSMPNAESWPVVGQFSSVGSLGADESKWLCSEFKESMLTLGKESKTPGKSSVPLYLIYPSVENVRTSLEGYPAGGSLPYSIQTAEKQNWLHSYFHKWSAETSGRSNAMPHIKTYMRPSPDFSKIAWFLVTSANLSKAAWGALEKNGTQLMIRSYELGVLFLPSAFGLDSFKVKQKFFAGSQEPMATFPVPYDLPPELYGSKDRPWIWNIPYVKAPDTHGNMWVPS
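Signal: AlphaScreen proximity between streptavidin donor and anti-FITC acceptor beads on intact substrate. Reaction: Tdp1 1 nM, substrate 15 nM final, 5 min RT after 15 min compound preincubation.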
TGFb SMAD3 inh: qHTS for Inhibitors of TGF-b. Potency, µM (doses to about 46.1 µM), hits mostly inhibitors. 410,000 compounds, 1.2% hits. AID 588855, 2011. HepG2 CAGA-GFP TGF-b/SMAD3 reporter, GFP fluorescence, 18 h; TGF-beta stimulated, 500 pg/mL final; note: nearly all actives have a fitted effect of over 65% in size
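HEPG2 CAGA-GFP cells (1000/well, DMEM with 1% FBS) were pre-incubated 2 h at 37 degrees C, given compound by pin tool, then stimulated with TGF-beta at 500 pg/mL final for 18 h before per-cell GFP fluorescence imaging.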
TDP1 cell CPT: qHTS for Inhibitors of human tyrosyl-DNA phosphodiesterase 1 (TDP1): qHTS in cells in presence of CPT; chicken DT40 Tdp1-/-;hTDP1 cells + 20 nM CPT, ATP luminescence, 48 h; Potency, µM (series often up to 46.2 µM), most hits filed as inhibitors; 420,000 compounds, 12% hits; AID 686979, 2013; note: nearly all actives have a fitted effect of over 55% in size
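Cell growth measured by CellTiter-Glo luminescence after a minimum 48 h, 37 C compound exposure with 20 nM CPT in Tdp1-knockout DT40 cells stably expressing hTDP1, seeded 400/well; qHTS titration format.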
A number is an active result; i = inactive; ? = inconclusive; nt = not tested or not shown; ! = not confirmed by another sample; [ ] = remark or other dose. Unless noted, calls come from the whole dose curve; as a rule, active = well fitted curve in the direction sought with a large enough effect; inconclusive = small, poorly fitted or top-dose-only effect, or another doubt; inactive = no such curve, though single readings can be large; an effect the other way counts as inactive or inconclusive.

SMILES | HepG2 tox | DT40 TDP1 no CPT | IL-1B inflam inh | TDP1 inh | TGFb SMAD3 inh | TDP1 cell CPT
CCN(CC)CCNC(C(=O)OCCC(C)C)c1ccccc1 (centres undefined) | nt | 5.31µM | nt | i | nt | 9.44µM
C[C@H]1CN([C@@H](C)CO)C(=O)c2cc(C#Cc3cccnc3)cnc2O[C@H]1CN(C)Cc1ccc(F)cc1 | i | ? | i | nt | i | ?
CC(=O)Nc1ccc(S(=O)(=O)NC2(C(F)(F)F)C(=O)Nc3c2c(=O)[nH]c(=O)n3-c2cccc(Cl)c2)cc1 (centres undefined) | i | i | nt | i | i | i
O=C(O)/C=C/c1cn(-c2ccccc2)nc1-c1ccc(-c2ccc([N+](=O)[O-])cc2)o1 | i | ? | i | i | i | i
Cc1ccc(CCNC(=O)CS(=O)Cc2nc(-c3ccccc3Cl)oc2C)cc1 (centres undefined) | i | ? | i | i | ? | ?
CC(C)c1cccc(C(C)C)c1NC(=O)CCN1C(=O)NC2(CCCC2)C1=O | i | i | i | i | i | i
Cc1ccc(NC(=O)C(OC(=O)c2ccc(NC(N)=O)cc2)c2ccccc2)cc1Cl (centres undefined) | 13µM | ? | -53 | i | ? | ?
CN(C)C(=O)c1ccc(-c2cncnc2NCc2ccccc2)cc1 | nt | i | nt | nt | nt | i
COCCNc1nc(NCc2ccc(C(C)C)cc2)c2sccc2n1 | i | 12µM | i | nt | ? | 12µM
CC(=O)c1cccc(NC(=O)NC2CC(=O)N(c3ccc4c(c3)OCCO4)C2)c1 (centres undefined) | i | i | i | i | i | i
O=C(NCCc1ccc(Cl)cc1)c1cccn1-c1nnc(N2CCCC2)s1 | i | ? | nt | i | ? | 23.1µM
O=C(CCS(=O)(=O)Cc1ccc(Cl)cc1)NCCCN1CCN(c2ccccc2F)CC1 | i | ? | ? | i | ? | 11.2µM
O=C(/C=C/c1ccc(Cl)c([N+](=O)[O-])c1)Nc1cccc(NC(=O)c2ccco2)c1 | i | ? | -99 | i | ? | ?
COc1ccc(C)cc1NC(=O)N1CCN(c2nnc(C)c3c(C)n(-c4ccccc4)nc23)CC1 | i | i | nt | i | i | i
CCOC(=O)c1c(C)[nH]c(C)c1C(=O)CSc1nnc(-c2ccc(OC(F)F)cc2)o1 | i | 11.6µM | i | i | i | ?
Cc1ccc(S(=O)(=O)N/N=C/c2cccn2-c2ccc(Cl)cc2)cc1 | i | i | i | i | i | ?
CC(C)(C)OC(=O)N1CCC(c2c(C(=O)N3CCC(c4ccccc4)C3)cnn2-c2cccc(Cl)c2)CC1 (centres undefined) | i | 14.6µM | nt | i | i | 18.4µM
COc1cccc(N2CCN(C(=O)c3oc4ccccc4c3NC(=O)Cc3ccc(OC)c(OC)c3)CC2)c1 | i | ? | i | i | i | 16µM
Cc1cc(C2C(C#N)=C(N)Oc3n[nH]c(C)c32)c(C)s1 (centres undefined) | i | ? | ? | i | ? | 8.2µM
COC(=O)[C@@]12C[C@@H](CC(=O)NCc3ccccc3)C(=O)N(Cc3ccco3)C1=CCC(C)(C)C2 | nt | ? | i | nt | nt | 18µM
Cc1[nH]c2ccccc2c1/C=C/C(=O)c1ccccc1 | i | ? | i | i | i | ?
C=CCOC1=CS(=O)(=O)N(Cc2ccc(Br)cc2)c2ccc(Br)cc21 | i | ? | i | nt | i | 16µM
BrC(=C\c1ccccc1)/C=N/N1CCN(c2ccccn2)CC1 | i | 2.59µM | -85.1 | i | i | 0.326µM
Cc1ccccc1-c1cc(C(=O)NCc2cccs2)nn1CC1CC(c2cccc([N+](=O)[O-])c2)=NO1 (centres undefined) | i | 16.4µM | i | i | i | ?
CC(C)(C)OC(=O)C(Oc1ccccc1[N+](=O)[O-])C(=O)OC(C)(C)C | nt | ? | i | nt | nt | ?
SMILES | HepG2 tox | DT40 TDP1 no CPT | IL-1B inflam inh | TDP1 inh | TGFb SMAD3 inh | TDP1 cell CPT
COC(=O)/C=C1\NC(=O)C(C)S1 (centres undefined) | i | i | i | i | 0.56µM | i
CCOc1cc(NC(=O)c2ccco2)c(OCC)cc1NC(=O)COc1ccccc1C | i | 4.11µM | i | nt | i | 4.61µM
O=C(c1ccc2c(c1)OCO2)c1cn(Cc2ccc(Cl)cc2)c2ccc(F)cc2c1=O | i | 20.6µM | nt | i | i | ?
CCc1ccc(OC(C)C(=O)N2CCC(c3nc4ccccc4o3)CC2)cc1 (centres undefined) | i | ? | nt | i | ? | ?
CCCCOC(=O)NC1CCc2cc(OC)c(OC)c(OC)c2-c2ccc(SC)c(=O)cc21 (centres undefined) | i | 0.015µM | i | nt | i | 0.016µM
COc1cc2c3nnc(-c4ccccc4)c-3cn(Cc3ccc(F)cc3)c2cc1OC | 22.4µM | 14.6µM | -192.1 | i | i | 8.2µM
COc1cc(C(=O)N2CCc3c([nH]c4ccccc34)C2c2ccc(F)cc2)cc(OC)c1OC (centres undefined) | i | 15µM | nt | i | i | 13µM
Cc1ccc(NC(=O)Cn2c(=O)n(CCCCC(=O)NCCc3ccc(Cl)cc3)c(=O)c3ccccc32)cc1 | i | ? | nt | i | i | ?
COc1ccc(NC(=O)C2(C)Cc3c(-c4ccc(N(C)C)cc4)ccnc3O2)cc1 (centres undefined) | i | ? | i | nt | i | 29.1µM
CCC/C(C(=O)NCCO)=C1/c2ccccc2C(=O)N1c1ccccc1 | i | ? | i | i | i | i
c1ccc2c(c1)NC1(CCCCC1)n1c-2nc2ccccc21 | i | i | i | i | i | i
CCCN1C(=O)c2ccccc2NC1c1ccc(Cl)cc1 (centres undefined) | i | i | i | nt | i | i
CN1CCN(C(=O)C2=C[C@H](c3ccc(C(F)(F)F)cc3)C[C@H](OCc3ccc(CO)cc3)O2)CC1 | i | ? | i | i | i | 23µM
Cc1ccc(NC=C(S(=O)(=O)c2ccccc2)S(=O)(=O)c2ccccc2)cc1 | i | ? | i | i | i | i
CCN(CC)c1ccc(NC(=O)c2cc(OC)cc(OC)c2)c(C)c1 | i | 1.3µM | i | i | ? | 1.3µM
COc1ccccc1CCN1CCCC(CN(C)C(=O)CCC(=O)N(C)C)C1 (centres undefined) | i | i | i | i | i | i
O=c1[nH]c(=S)[nH]c2c1[C@H](C1CC1)O[C@H](CCc1ccccc1)C2 | nt | 13µM | i | nt | nt | ?
Fc1ccc(-c2noc3ncnc(NCCc4ccc(Cl)cc4)c23)cc1 | i | 10µM | nt | i | i | 15µM
CCSc1nnc(NC(=O)C(NC(=O)c2ccc(Cl)cc2)C(C)C)s1 (centres undefined) | i | i | i | i | i | i
